Bioassay records from PubChem.
PHOSPHO1 inh – blocks human PHOSPHO1 phosphatase activity; AID 1565; Q8TCT1; inhibition, % at 13.3 µM; recombinant PHOSPHO1, absorbance phosphatase assay; actives 1.1% (n = 290,000); in the data active = inhibition above about 60%
ALR H2O2 inh – human ALR oxidase inhibition via reduced H2O2. purified ALR, DTT oxidation, H2O2 HRP-luminol luminescence. inhibition, % (test concentration not listed). actives 3.8% (n = 290,000). AID 485317;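 active = mean replicate inhibition above about 79%, with every replicate also reaching it, limit read from the data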
aDG glyco act – increases alpha dystroglycan glycosylation; Pro5-aDG cells, alpha-DG glycosylation AlphaScreen (IIH6); 0% Pro5, 100% B10-LARGE cell signal; actives 0.22% (n = 360,000); activation, % at 10 µM;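 active = activation of at least 8% versus controls, or a plate z-score of at least 8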;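 also: Pro5 are CHO cells carrying HIG-tagged alpha-DG that lacks glycosylation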
APOBEC3A inh – human APOBEC3A DNA deaminase inhibition; recombinant A3A, FAM/TAMRA ssDNA deamination fluorescence; P31941; actives 0.41% (n = 330,000); inhibition, % at 20 µM; AID 493011;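 active = at least 40% inhibition at 20 µM here, with at most 30% in a related deaminase screen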;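 also: plate controls were A3A with DMSO for no effect and wells lacking A3A enzyme for full effect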
Target sequence (P31941 whole entry, looked up): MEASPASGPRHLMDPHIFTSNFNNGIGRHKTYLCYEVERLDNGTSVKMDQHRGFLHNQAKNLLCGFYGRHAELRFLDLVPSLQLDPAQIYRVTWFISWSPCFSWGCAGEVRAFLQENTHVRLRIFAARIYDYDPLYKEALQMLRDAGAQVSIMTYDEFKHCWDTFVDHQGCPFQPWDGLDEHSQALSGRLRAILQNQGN
A3G deaminase – APOBEC3G (human) deaminase inhibition; actives 0.28% (n = 330,000); inhibition, % at 20 µM; Q9HC16; recombinant A3G, ssDNA deamination FAM/TAMRA fluorescence;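 active = inhibition of at least 40% at 20 µM, with no more than 30% in the related APOBEC3A deaminase screen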;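 also: plate controls were DMSO wells with A3G for no effect and wells lacking A3G enzyme for full effect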
Target sequence (Q9HC16 whole entry, looked up): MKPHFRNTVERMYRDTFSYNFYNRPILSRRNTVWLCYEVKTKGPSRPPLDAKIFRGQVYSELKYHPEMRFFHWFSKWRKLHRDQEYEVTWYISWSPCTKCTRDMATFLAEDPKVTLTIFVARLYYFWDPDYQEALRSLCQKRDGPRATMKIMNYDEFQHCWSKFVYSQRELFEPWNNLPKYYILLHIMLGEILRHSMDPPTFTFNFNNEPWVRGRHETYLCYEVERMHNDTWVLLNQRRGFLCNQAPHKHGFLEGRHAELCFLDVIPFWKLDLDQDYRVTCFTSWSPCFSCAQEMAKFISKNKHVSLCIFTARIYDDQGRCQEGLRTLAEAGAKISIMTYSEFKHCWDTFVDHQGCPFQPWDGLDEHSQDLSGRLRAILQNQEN
rCAG binder-1 – binds r(CAG) RNA repeats; inhibition, % at 3 µM; r(CAG) RNA repeat, TO-PRO-1 dye displacement fluorescence; actives 1.3% (n = 370,000);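 active = inhibition above the plate cutoff, the mean of all test compounds on that plate plus 3 SD, cut at about 35% in these data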;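 also: 0% = DMSO alone and 100% = 100 µM mitoxantrone as full dye displacement; higher means more dye released from RNA so lower well fluorescence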
APOBEC3G confirm – APOBEC3G (human) deaminase inhibition, confirmed | shares compounds with A3G deaminase | recombinant A3G ssDNA deaminase, UDG/FAM-TAMRA fluorescence | inhibition, % at 20 µM | actives 72% (n = 890) | AID 493152;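 active = inhibition reaching a set limit in any replicate at 20 µM, the limit being 80% of the first screen's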
aDG conf – confirmation of alpha dystroglycan glycosylation activators. AID 651671. actives 17% (n = 600). Pro5-aDG cells, alpha-DG glycosylation, IIH6 AlphaLISA; scaled to LARGE-overexpressing B10 cells as 100%. shares compounds with aDG glyco act. activation, % at 10 µM (by protocol);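 active = activation of at least 7% in one or more replicates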;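 also: cells exposed to compound for two days before detection; 0% = DMSO-treated Pro5 cells and 100% = DMSO-treated B10-LARGE cells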
rCAG bind conf – r(CAG) RNA repeat binding, confirmation. TO-PRO-1 dye displacement fluorescence. inhibition, % at 3 µM. actives 70% (n = 4,300). shares compounds with rCAG binder-1;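 active = inhibition above a per-plate cutoff, the mean inhibition of sample wells plus 3 SD, cut at about 35% in these data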;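 also: loss of TO-PRO-1 fluorescence as compound displaces dye from 1x1 AA loop RNA; 0% = DMSO only wells and 100% = 100 µM mitoxantrone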
DNA CAG counter – counter-screen for rCAG RNA binders: DNA CAG dye complex inhibitors | actives 94% (n = 4,300) | inhibition, % at 3 µM | shares compounds with rCAG binder-1 | d(CAG) DNA oligo TO-PRO-1 dye displacement, fluorescence;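 active = inhibition above its plate's cutoff, the mean test-well inhibition plus 3 SD, cut at about 4.8% in these data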;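 also: 0% = DNA dye mix with DMSO and 100% = 100 µM mitoxantrone; hits displace the dye from DNA and so lower well fluorescence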
dCAG dye DR – DNA CAG dye complex inhibition, dose response counter-screen. DNA CAG/GTC duplex TO-PRO-1 dye displacement fluorescence. actives 20% (n = 250). IC50, µM. shares compounds with rCAG binder-1. AID 686960; in the data active = IC50 below about 10 µM
dCAG DNA bind – DNA CAG dye complex inhibition, late stage dose response; shares compounds with rCAG binder-1; d(CAG) DNA duplex TO-PRO-1 dye displacement, fluorescence; IC50, µM; actives 80% (n = 30)
rCAG binder-2 – binds r(CAG) RNA repeats in late stage dose response; actives 100% (n = 30); shares compounds with rCAG binder-1; IC50, µM; r(CAG) RNA TO-PRO-1 dye displacement, fluorescence
* = called active by the depositor; / = no result given. Only some compounds are listed: those with a hit (about 5.4% of all), similar ones and a draw of the others. Unless noted, no rule for the calls is given here.

SMILES	PHOSPHO1 inh	ALR H2O2 inh	aDG glyco act	APOBEC3A inh	A3G deaminase	rCAG binder-1	rCAG bind conf	DNA CAG counter	others
CCC(C)C1NC(=O)C(C(C)=O)=C1O (stereo not drawn)	26.6	-3.9	-0.2	-2.1	-5.7	2.4	/	/
COC(=O)C(=O)N1CC2(C)CNCC(C)(C1)C2=O	11.7	1.3	-0.1	0.0	-5.1	0.7	/	/
Cc1ccc(N2CCNCC2C)cc1 (stereo not drawn)	/	/	0.1	/	/	2.2	/	/
O=C1NC(=O)N(c2ccccc2)C(=O)/C1=C\c1ccc([N+](=O)[O-])s1	-136.2	-2.8	/	12.0	17.4	43.2*	45.3*	18.1*
O=c1[nH]c(=O)n(CCC2=CCCCC2)c(O)c1/C=N/Nc1cccc2ccccc12	-24.7	3.2	0.0	1.9	41.5*	25.5	/	/	APOBEC3G confirm=26.6
O=C1NC(=S)NC(=O)C1=Cc1c(Cl)cccc1Cl	/	/	0.5	/	/	2.6	/	/
O=C(N/N=C1/CN2CCC1CC2)c1cc2ccccc2cc1O	40.7	50.9	-0.2	-2.4	-4.8	48.6*	6.7	2.2
O=c1[nH]c(=S)n(C2CC2)c(O)c1/C=N/Nc1cccc2ccccc12	-23.9	-5.1	0.2	1.9	55.0*	33.9	/	/	APOBEC3G confirm=2.1
CC(c1ccccc1)[n+]1ccccc1 (stereo not drawn)	/	0.6	0.1	-4.0	-11.4	-3.7	/	/
O=C(N/N=C/c1c(O)n(Cc2ccco2)c(=O)[nH]c1=O)c1ccccc1O	17.7	/	-0.2	39.5	11.6	57.8*	66.0*	26.5*
CCC(C)n1c(O)c(/C=N/Nc2ccccc2)c(=O)[nH]c1=S (stereo not drawn)	-7.1	99.9*	-0.1	0.6	48.8*	7.3	/	/	APOBEC3G confirm=9.2
NS(=O)(=O)c1ccc(-c2ccc(C=C3C(=O)NC(=S)NC3=O)o2)cc1	-193.4	-20.9	/	7.9	47.9*	24.6	/	/	APOBEC3G confirm=47.1*
O=[N+]([O-])c1ccc(N2CCCC(C(F)(F)F)C2)c2ccncc12 (stereo not drawn)	19.0	-11.7	0.6	1.7	3.2	2.5	/	/
Cc1ccnc(-n2c(C)nc3ccccc3c2=O)c1	-8.3	-3.7	7.8*	-2.2	-4.8	-1.9	/	/	aDG conf=0.6*
CCC(C)n1c(O)c(/C=N/N2CCOCC2)c(=O)[nH]c1=S (stereo not drawn)	2.4	27.4	0.0	1.8	0.7	36.3*	2.3	0.1
O=[N+]([O-])c1ccc(N2CCCC2)cc1N/N=C1\CN2CCC1CC2	-8.2	-5.0	-0.1	1.6	1.4	2.0	/	/
CCOP(=O)(OCC)C1(C(=O)O)CCCC1	31.5	/	0.0	-4.7	-7.8	-2.5	/	/
CN(C)[C@@H]1C(=O)C(C(N)=O)=C(O)[C@@]2(O)C(=O)C3=C(O)c4c(O)cccc4[C@@](C)(O)C3[C@H](O)C12 (stereo partly drawn)	/	-25.2	-0.1	80.7	58.6	55.2*	20.9	7.5*
C[C@]12CCC3C(CC[C@@H]4C[C@@H](O)CC[C@]34C)C1CC[C@@H]2O (stereo partly drawn)	/	/	-0.1	/	/	-0.6	/	/
Nc1ccc(Sc2ccc(N)cc2)cc1	/	/	-0.2	/	/	3.5	/	/
CC(=O)NN1C(=O)c2ccccc2NC1c1cccnc1 (stereo not drawn)	-5.3	-32.0	0.0	5.4	53.7*	-1.1	/	/	APOBEC3G confirm=-1.5
COc1ccc(OC)c(N2C(=O)NC(=O)/C(=C\c3ccc([N+](=O)[O-])s3)C2=O)c1	-123.9	/	-0.3	23.9	10.1	92.1*	73.7*	33.9*
COC(=O)C1C(C(=O)O)C2(Cl)C(Cl)=C(Cl)C1(Cl)C2(Cl)Cl (stereo not drawn)	/	/	-0.1	/	/	5.6	/	/
CC/C(=N\NC(=O)c1ccccc1O)c1c(O)n(C2CCCCC2)c(=O)[nH]c1=O	43.7	36.7	-0.4	-4.7	-6.1	59.2*	72.0*	29.4*	dCAG dye DR=2.81*;dCAG DNA bind=2.38*;rCAG binder-2=0.993*
CN(Cc1ccccc1)Cc1ccccc1OC(=O)N(C)C	-0.2	-15.2	58.0*	-0.6	-2.7	-3.2	/	/	aDG conf=0.3
SMILES	PHOSPHO1 inh	ALR H2O2 inh	aDG glyco act	APOBEC3A inh	A3G deaminase	rCAG binder-1	rCAG bind conf	DNA CAG counter	others
CC1CCN(C(=O)C(C)Cl)CC1 (stereo not drawn)	11.3	-0.9	-0.2	1.4	-13.5	1.0	/	/
O=C(NCCCn1ccnc1)C(Cl)(Cl)Cl	42.1	-5.1	-0.1	4.0	43.8*	-0.9	/	/	APOBEC3G confirm=-1.2
CC(C)c1ccc(-n2c(O)c(/C=N/NC(=O)c3ccccc3O)c(=O)[nH]c2=S)cc1	11.9	73.2	-0.2	1.5	-2.1	81.5*	78.1*	42.5*
COP(=S)(OC)Oc1ccc(Sc2ccc(OP(=S)(OC)OC)cc2)cc1	/	/	0.0	/	/	38.6*	18.8	7.6*
COc1ccc(NC(=O)[C@@H](NC(=O)N2C[C@H]3C[C@@H](C2)c2cccc(=O)n2C3)C(C)C)cc1	33.8	/	-0.3	-1.6	-7.8	-2.4	/	/
c1ccc(N2C3C4CC(C5CCCC54)C32)cc1 (stereo not drawn)	/	/	0.1	/	/	5.5	/	/
O=C(CCC(=O)N1C[C@H]2C[C@@H](C1)c1cccc(=O)n1C2)NCc1ccccc1	13.1	-2.8	-0.1	-4.0	-6.4	0.0	/	/
O=C(C(=O)N1CCOCC1)c1cn(CCCOc2ccccc2)c2ccccc12	41.2	/	-0.1	2.2	-10.7	-5.3	/	/
O=C(N/N=C/c1c(O)n(C2CCCCC2)c(=S)[nH]c1=O)c1ccccc1O	1.2	40.0	0.0	-2.8	1.2	45.2*	90.3*	66.7*
CCC12CN3CC(CC)(CN(C1)C3c1cccnc1)C2=O (stereo not drawn)	33.1	1.2	0.3	1.8	-0.4	-1.3	/	/
CC(=O)c1cn(CCCOc2ccccc2)c2ccccc12	-17.0	-2.1	6.3*	1.5	-1.1	-1.7	/	/	aDG conf=0.1
